Screens deposited in PubChem BioAssay by Broad Institute.
aSyn 5UTR act – Activators via SNCA 5'UTR binding, MLPCN; alpha-synuclein 5'UTR reporter, activators screen; activity score, % (tested at 7.5 µM), hits read low; 7.1% of 300,000 active; in the data active = activity score below about -60%
Active calls of the source: *. Only a sample is shown.

SMILES	aSyn 5UTR act
Cc1cc(C)nc(Nc2ccc(C(=O)O)cc2)n1	-156.7*
COc1ccc(N=C(N)SCc2ccccn2)cc1	-79.3*
O=[N+]([O-])c1cccc(-c2nnc(-c3ccc4c(c3)OCO4)o2)c1	-77.8*
COc1ccc(NC(=O)NC2CCCCC2C)cc1 (stereo not given)	-81.0*
CC(=O)c1ccc(N/C=C/C(=O)c2ccc(Br)cc2)cc1	-225.7*
COc1ccc(Nc2oc(COc3ccc(C)cc3)nc2C#N)cc1	67.9
Cc1cc(O)c(C(=O)Nc2cccc(Cl)c2)c(=O)n1C	-103.8*
Fc1cccc(Cl)c1Cc1noc(/C=C/c2ccccc2)n1	-209.3*
O=C(O)COn1c(-c2ccc(Cl)cc2)nc2ccc(Cl)cc21	-123.4*
COCCCN=C1NN=C(c2cc(C)n(Cc3ccco3)c2C)CS1	93.7
CCCc1ccc(-c2cc(NC(=O)CSc3n[nH]c(N)n3)n(-c3ccccc3)n2)cc1	-141.4*
O=C(CSc1ccc(-c2cccs2)nn1)c1cccs1	-68.4*
O=c1oc2cc(OCc3ccc(F)cc3F)ccc2cc1-c1ccccn1	-101.3*
CCOC(=O)c1ccc(NC(=O)N2CCCCC2)cc1	-91.9*
CC(=O)N1N=C(c2ccc(C)cc2)OC1c1ccc(Br)cc1 (stereo not given)	-174.4*
c1ccc(-c2cn3nc(-c4ccccc4)sc3n2)cc1	101.4
N=C1C(c2nc(-c3ccc(Cl)cc3)cs2)=C(O)CN1NC(=O)c1ccc(O)cc1	-73.1*
O=C(Nc1ccc(C#Cc2ccccc2)cc1)C1CC1	-113.4*
Cc1ccc(-c2cn(-c3ccccc3F)c(=S)[nH]2)cc1	-124.0*
Fc1cccc(/C=N/Nc2ncnc3nc[nH]c23)c1	-92.7*
CCOc1ccc(NC(=O)CSc2nncc(=O)[nH]2)cc1	-76.2*
Cc1ccc(N=Cc2c(O)[nH]c3ccccc23)c([N+](=O)[O-])c1	-169.2*
C#CCSc1nnc(-c2cccc3ccccc23)o1	-103.9*
COc1nc(-c2ccccc2)ccc1-c1noc(-c2cccs2)n1	-198.0*
O=[N+]([O-])c1ccc(N/N=C\c2cccnc2)nc1	-84.2*
SMILES	aSyn 5UTR act
COc1ccc(-c2coc3cc(OC(=O)N4CCOCC4)ccc3c2=O)cc1	-67.2*
CCCCC[C@H](O)/C=C/[C@@H]1[C@@H](C/C=C\CCCC(=O)OC)[C@@H](O)C[C@H]1O	44.3
COc1cccc(-c2nnc(Nc3nc4c(F)cccc4s3)o2)c1	-145.4*
Cc1cccnc1NC(=O)/C=C/c1ccc2c(c1)OCO2	-151.4*
O=C(Nc1ccc([N+](=O)[O-])cc1)C(Cc1ccccc1)N1C(=O)c2cccc3cccc(c23)C1=O (stereo not given)	55.9
Cc1ccc(C(=O)CC(=O)c2cc(Cl)ccc2O)cc1	-151.4*
COC(=O)N/N=C/c1ccc(-c2cc(Cl)cc(Cl)c2)o1	52.0
Cc1cccc(NC(=O)c2ccc3c(c2)OCCO3)n1	-83.9*
O=C(Nc1cnc2ccccc2c1)c1ccncc1	-109.9*
Cn1ncc(Cl)c(Oc2ccc(Cl)cc2)c1=O	-72.6*
Fc1ccc(Oc2nc(-c3ccccn3)nc3ccccc23)cc1	-94.6*
CC(C)c1ccc(NC(=O)c2ccccc2NC(=O)C2CCCCC2C(=O)O)cc1 (stereo not given)	-120.9*
Cc1ccc(N/C=C/C(=O)c2ccccc2)cc1Br	-83.1*
Cc1ccc2nc(NC(=O)c3ccco3)sc2c1	85.2
Cc1ccsc1/C=N/n1cnc2sc(C)c(C)c2c1=O	-101.2*
CC1=CC2=NC(=O)/C(=C\c3cccn3CCOc3ccc(C)c(C)c3)C(=N)N2O1	-94.7*
Clc1ccc(/C=N/NC(=Nc2ccccc2)c2ccccn2)c(Cl)c1	-81.9*
O=C(Nc1c(F)cc(F)cc1Br)c1cc(-c2ccc(O)cc2)on1	-100.7*
O=C(Nc1cccc2c1CCCC2)c1cc([N+](=O)[O-])ccc1Cl	-79.4*
O=C(c1ccc2oc(CCc3ccccc3)nc2c1)N1CCC(O)CC1	-72.9*
CN(c1ccc(C(=O)Nc2ccc3c(c2)OCO3)cc1)S(C)(=O)=O	-102.9*
CCOC(=O)CSC1=NC(=O)/C(=C\c2ccc(OC(C)=O)cc2)S1	-131.2*
CCOC(=O)c1sc(-c2ccccc2)cc1N	-116.3*
O=C(N/N=C/C=C/c1ccccc1)c1cccs1	-155.7*
CCN(CC)S(=O)(=O)c1ccc2c(c1)C(=NO)c1cc(S(=O)(=O)N(CC)CC)ccc1-2	114.9
SMILES	aSyn 5UTR act
Cc1cccc(NC(=O)Nc2ccc3c(c2)CCC3)c1	-115.7*
O=C(O)c1cccc(Nc2ncnc3c2cnn3-c2ccccc2)c1	-100.9*
CCOC(=O)c1ccc2nc(NC(=O)c3cccs3)sc2c1	-105.1*
O=C(COc1ccc2c(c1)CCC2)N1CCc2ccccc21	-123.2*
Oc1[nH]c2ccccc2c1C=Nc1ccccc1	-130.2*
CCOc1ccc(N(C(=O)c2ccccc2Cl)C2=NC(C)(C)CS2)cc1	-79.0*
O=C(O)c1cccc(NC2=Nc3cccc4cccc2c34)c1	-114.0*
O=C(c1ccccc1)c1cccc(NC(=O)c2ccco2)c1	-120.4*
O=C(CCS(=O)(=O)c1ccccc1)NC12CC3CC(CC(C3)C1)C2	-179.3*
Cc1cccc(NC(=O)Cc2c(F)cccc2Cl)n1	-103.2*
CCOC(=O)Cc1cc(-c2ccc(OC)cc2)nc2ccc3ccccc3c12	-117.1*
COc1ccc(C(=O)Nc2ccc(N3CCN(C)CC3)cc2)cc1OC	-82.1*
Cc1noc(C)c1-c1nnc(-c2ccc(OC(F)(F)F)cc2)o1	-68.9*
O=c1[nH]c2ccccc2nc1/C=C/c1ccccc1	-164.6*
Cc1cc(C)nc(Sc2ccc3nnnn3n2)n1	-72.4*
COc1ccccc1C(=O)Nc1ccc2c3c(cccc13)CC2	-117.6*
O=C(Nc1ccc2nc3n(c(=O)c2c1)CCCC3)c1ccccc1F	-67.2*
CCOC(=O)c1csc(-c2ccc3c(c2)CCO3)n1	-109.5*
CCCn1c(C2CCCN2c2nc(-c3cccc(Br)c3)cs2)nc2ccccc21 (stereo not given)	-92.8*
Oc1csc(Cc2nc(-c3ccc4ccccc4c3)cs2)n1	-235.6*
COC(CN(C(=O)CCl)C(C(=O)NC1CCCCC1)c1ccccc1C)OC (stereo not given)	-70.6*
Cc1ccc(SCn2nnc3ccccc3c2=O)c(C)c1	-146.9*
Cc1nn(Cc2ccc(F)cc2)c2sc(C(=O)Nc3ccc(N4CCOCC4)cc3N3CCOCC3)cc12	60.8
COc1cc(Cl)ccc1OCc1cc(C(=O)NC(C)Cc2cccnc2)no1 (stereo not given)	-96.5*
CC1CCC2(CC1)NC(=O)N(NC(=O)CCl)C2=O (stereo not given)	-77.1*
SMILES	aSyn 5UTR act
COc1cc2ccccc2cc1C(=O)Nc1ccc(N2CCN(C)CC2)cc1	-175.8*
O=C(CCC(=O)c1ccc[nH]1)c1ccc(Cl)cc1	-115.8*
COc1cccc(NC(=S)Nc2cc(C(=O)O)ccc2N2CC3CC(C2)c2cccc(=O)n2C3)c1 (stereo not given)	-94.8*
O=C(COc1ccccc1)Nc1ccc(N2CCCCC2)cc1	-74.4*
O=c1c(-c2ccc(O)cc2)coc2cc(O)cc(O)c12	-99.2*
N#Cc1c(-c2ccc(Cl)cc2)ccn2nc(C3CCCCC3)nc12	-164.1*
COc1ccc2cc(C(=O)NCCc3ccccc3)[nH]c2c1	-172.1*
O=C(Nc1cccc(Cl)c1)ON=C1c2ccccc2-c2ccccc21	-65.7*
CCOc1ccc(NS(=O)(=O)c2cc(OC)ccc2OC)cc1	-90.8*
Clc1ccc(-c2nnc(-c3ccccc3)c(N3CCSCC3)n2)cc1	-62.4*
O=C(O)Cc1sc(Nc2ccc(Cl)cc2)nc1-c1cccs1	-187.7*
CCOC(=O)/C=C(\C)N1N=C(c2ccccc2)CC1c1ccccc1 (stereo not given)	-187.5*
Cc1cc2nc3ccc(=[N+](C)C)cc-3sc2cc1N	91.2
CC(=O)Nc1ccc2nc(NC(=O)COc3ccccc3Cl)sc2c1	-69.4*
CC1CCCN(C(=O)CSCC(=O)Nc2nc(-c3cccs3)cs2)C1 (stereo not given)	-75.6*
CCn1cnc2cc(NCc3nc4ccccc4n3Cc3ccccc3)ccc21	-138.0*
CSc1ccccc1NC(=O)c1cc(C(C)C)on1	-143.3*
O=C(c1ccc([N+](=O)[O-])cc1)n1nc(-c2ccccc2)nc1NCc1ccccc1	-67.2*
